Screening data: PubChem BioAssay, National Center for Advancing Translational Sciences (NCATS)
Sampled rows, rich in hits. Any-hit rate of the full collection: about 5.4%.
Sm TGR block = blocks Schistosoma mansoni thioredoxin glutathione reductase. purified TGR, DTNB reduction, TNB absorbance 405 nm. Potency, µM (series often up to 114 µM), actives largely listed as inhibitors. Q962Y6. hit rate 3% among 360,000; active means well fitted inhibition curve with a large enough effect; inconclusive means small, poorly fitted or top-dose-only effect; inactive means no such curve, though single readings can be large or run the other way; further: nearly all actives have a fitted effect of over 60% in size
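TGR 20 nM + NADPH 100 uM (dispensed conc.), cpd preinc 15 min RT; start with NADPH (500 uM addition) then DTNB (15 mM addition). Kinetic TNB absorbance, 405 nm filter. Four-parameter Hill fit across titration.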
VACV mCherry inh = inhibitors of vaccinia virus infection (mCherry reporter signal). hit rate 0.63% among 310,000. Vaccinia virus mCherry reporter infection, fluorescence. Potency, µM (titrated, usually from 36.5 µM), usual class: inhibitors. AID 720579; calls by dose curve; tested in A549 cells; further: nearly all actives have a fitted effect of over 35% in size
MARV entry inh = Marburg virus entry inhibition; Potency, µM (doses to about 37.8 µM), usual class: inhibitors; Marburg virus pseudotyped entry inhibition, cell reporter; hit rate 1.8% among 300,000; calls by dose curve; tested in HEK293 cells
LASV entry inh = blocks Lassa virus binding to or entry into cells. hit rate 1.2% among 300,000. Potency, µM (doses to about 37.9 µM), most hits filed as inhibitors. Lassa virus pseudotype entry inhibition, cell reporter; calls by dose curve; tested in HEK293 cells; further: nearly all actives have a fitted effect of over 50% in size
FMDV inh = antivirals against foot and mouth disease virus; FMDV antiviral cell-based qHTS; Potency, µM (titrated, usually from 57.9 µM), most hits filed as inhibitors; hit rate 1.2% among 410,000; AID 1159524; calls by dose curve; tested in HEK293T cells; further: read-out not given here; nearly all actives have a fitted effect of over 45% in size
VACV Venus inh = vaccinia inhibition (Venus reporter); Potency, µM (highest dose often 36.5 µM), actives largely listed as inhibitors; hit rate 0.46% among 330,000; Vaccinia virus Venus reporter expression, fluorescence; calls by dose curve; tested in A549 cells; further: nearly all actives have a fitted effect of over 30% in size
Hits are given with their value; [ ] = another dose, or the depositor's remark.

Screening CC(=O)c1ccccc1NC(=O)COC(=O)C1=NN(c2ccccc2)C(=O)CC1 returned Sm TGR block inactive, VACV mCherry inh inactive, MARV entry inh inactive, LASV entry inh inactive, FMDV inh inactive and VACV Venus inh inactive.
For COc1ccc(C2=C(CN(C)C)C(c3ccccc3)c3ccccc3O2)cc1 (centres undefined) the results were Sm TGR block inactive, MARV entry inh inconclusive, LASV entry inh 12.6µM, FMDV inh inactive and VACV Venus inh inconclusive.
Screening COc1ccccc1CNc1ccc(C(=O)O)cc1 returned Sm TGR block inactive, VACV mCherry inh inactive, MARV entry inh inactive, LASV entry inh inconclusive, FMDV inh inactive and VACV Venus inh inactive.
`C#CCOCCOCCOCCNc1nc(N2CCN(C(=O)CCCCCCCCCCNC(=O)[C@@H](CCC(=O)O)n3cc(CCCCCN)nn3)CC2)nc(N2CCN(C(=O)CCCCCCCCCCNC(=O)[C@H](CO)n3cc(CCCCCN)nn3)CC2)n1` gave Sm TGR block inconclusive, VACV mCherry inh inactive, FMDV inh inactive and VACV Venus inh inconclusive.
For Cc1cc2c(c(=O)o1)[C@H](CC(C)C)C(C#N)=C(N)O2 the results were MARV entry inh inactive.
Screening S=c1nccc(-c2ccc3c(c2)CCO3)[nH]1 returned Sm TGR block 35.5µM, VACV mCherry inh inactive[7.34 µM], MARV entry inh inconclusive, LASV entry inh inactive, FMDV inh inactive and VACV Venus inh inactive[7.34 µM].
`O=[N+]([O-])c1nn(-c2ccc3c(c2)OCCO3)n(O)c1=NCc1ccc(F)cc1` gave Sm TGR block inactive, VACV mCherry inh inactive, MARV entry inh inconclusive, LASV entry inh inconclusive, FMDV inh inactive and VACV Venus inh inactive.
Screening Cc1nc([N+](=O)[O-])c(Br)n1CC(=O)c1ccccc1 returned Sm TGR block 4µM, MARV entry inh inconclusive, LASV entry inh inactive, FMDV inh inconclusive and VACV Venus inh 2.2µM.
O=C(NNC(=O)C12CC3CC(CC(C3)C1)C2)c1ccccc1O was read as Sm TGR block inactive, VACV mCherry inh 10µM, MARV entry inh inactive, LASV entry inh inactive, FMDV inh inactive and VACV Venus inh inconclusive.
`O=C(CCn1c(=O)c2cccn2c2cccnc21)N1CCN(c2ccccc2F)CC1` gave Sm TGR block inactive, VACV mCherry inh inactive, LASV entry inh inactive, FMDV inh inactive and VACV Venus inh inactive.
Screening O=c1c2ccccc2cnn1-c1nc2ccccc2[nH]1 returned Sm TGR block inactive, MARV entry inh 0.291µM, LASV entry inh 0.326µM and FMDV inh 1.78µM.
`COC(=O)Cc1ccc(NC(=O)c2ccc3c(c2)C(=O)N(CC2CCCO2)C3=O)cc1` (centres undefined) gave Sm TGR block inactive, VACV mCherry inh inactive, MARV entry inh inactive, LASV entry inh inactive, FMDV inh 28.2µM and VACV Venus inh inactive.
Cc1c(O)ccc(/C(Cc2ccc3ccccc3n2)=N\O)c1O was read as Sm TGR block inactive, MARV entry inh inactive, LASV entry inh inconclusive and FMDV inh inactive.
For CCN1/C(=N\N)c2cccc3cccc1c23 the results were Sm TGR block 22.4µM and FMDV inh inactive.
c1cncc(OC2CCN(Cc3ccc4c(c3)CN(Cc3nc5ccccc5s3)CCO4)CC2)c1 was read as VACV mCherry inh inactive, FMDV inh inactive and VACV Venus inh inactive.
COc1cccc2c1C1(CCCCC1)CC2NC(=O)C(F)(F)F (centres undefined) was read as MARV entry inh inactive.
For Cc1nc2cc([N+](=O)[O-])ccc2c(=O)n1-c1ccc(Br)cc1 the results were Sm TGR block inconclusive and FMDV inh inactive.
CN(C)c1ccc(NC(=O)CN2CCN(CC(=O)Nc3ccc(Br)cc3)CC2)cc1 was read as Sm TGR block inactive, VACV mCherry inh inactive, LASV entry inh inactive, FMDV inh inactive and VACV Venus inh inactive.
Cc1ccc(C)c(N2CCN(C(=O)c3c(C)oc4nc(C)nc(N5CCOCC5)c34)CC2)c1 was read as Sm TGR block inactive, VACV mCherry inh inactive, LASV entry inh inactive, FMDV inh inactive and VACV Venus inh inactive.
`CC(=O)OC[C@H]1O[C@H](C#CC(C)(C)C)C=C[C@H]1OC(C)=O` gave MARV entry inh inactive.
`CC(=O)c1cccc(NC(=O)c2c(-c3ccccc3)c(-c3ccccc3)nn(C)c2=O)c1` gave Sm TGR block inactive, VACV mCherry inh inactive, MARV entry inh inconclusive, LASV entry inh inconclusive, FMDV inh inactive and VACV Venus inh inactive.
